# Inconclusive results are not listed. A call without a number means that no potency is given here. Activity calls are given as the source filed them. Unless noted, calls come from the whole dose curve; as a rule, active = well fitted curve in the direction sought with a large enough effect in the repeat runs; inconclusive = weak or mixed curves; inactive = no such curve, though single readings can be large; an effect the other way counts as inactive or inconclusive.
# Assays:
# [1] = qHTS assay to identify small molecule antagonists of the vitamin D receptor (VDR) signaling pathway - cell viability counter screen (AID 743225); note: nearly all actives have a fitted effect of over 50% in size
# How it was run: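 Cytotoxicity toward the VDR-bla HEK 293T line was scored by ATP-based CellTiter-Glo luminescence, read in the wells already used for the beta-lactamase readout after 16 h compound treatment under 3 nM 1-alpha,25-dihydroxyvitamin D3 stimulation.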
# [2] = qHTS assay to identify small molecule agonists of the NFkB signaling pathway - cell viability counter screen (AID 1159515; calls by dose curve; note: series mostly up to about 61 µM; nearly all actives have a fitted effect of over 55% in size)
# How it was run: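 Multiplexed viability readout: after the 5 hr compound exposure and 1.5 hr FRET substrate step, CellTiter-Glo reagent went into the same NFkB-bla ME-180 wells; ATP luminescence was measured after 30 min at room temperature.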
# [3] = qHTS assay to identify small molecule agonists of the endoplasmic reticulum stress response signaling pathway (AID 1159516; active = well fitted activation curve with a large enough effect in the signal ratio in the repeat runs, not every such curve was filed as active; the % refers to the signal ratio; note: potency is the fitted concentration of half-maximal effect)
# How it was run: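 Tox21 10K library screened in quantitative HTS format on ESRE-bla HeLa cells, a beta-lactamase reporter under ER stress response element control; 5 hr treatment, FRET read.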
# [4] = qHTS assay to identify small molecule agonists of the endoplasmic reticulum stress response signaling pathway - cell viability counter screen (AID 1159517; calls by dose curve; note: series mostly up to about 61 µM; nearly all actives have a fitted effect of over 50% in size)
# How it was run: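 Cells, HeLa ESRE-bla; density, 1,500/well; dosing, 5 hr at 37 C, 5% CO2; readout, CellTiter-Glo luminescence after 30 min RT.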
# [5] = qHTS assay to identify small molecule antagonists of the retinoid-related orphan receptor gamma (ROR-gamma) signaling pathway - cell viability counter screen (AID 1159520); note: nearly all actives have a fitted effect of over 50% in size
# How it was run: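 Cytotoxicity was read from cellular ATP (CellTiter-Glo luminescence) after 16 hr at 37 C with 1 uM doxycycline induction. The inducer was added 2 hr after compound transfer to Tet-on ROR gamma CHO cells.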
# [6] = qHTS assay to identify small molecule agonists of the AP-1 signaling pathway - cell viability counter screen (AID 1159525; calls by dose curve; note: nearly all actives have a fitted effect of over 55% in size)
# How it was run: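 Luminescent ATP readout (Cell Titer Glo, 30 min RT), normalised to DMSO and tetra n-octyl ammonium bromide controls. Cells were ME-180 AP-1-bla in 0.5% dialyzed FBS Opti-MEM, with a 5 h, 37 °C compound exposure.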
# [7] = qHTS assay to identify small molecule agonists of the AP-1 signaling pathway (AID 1159526; calls by dose curve)
# [8] = qHTS assay to identify small molecule agonists of the RXR signaling pathway - cell viability counter screen (AID 1159529); note: series mostly up to about 77 µM; nearly all actives have a fitted effect of over 50% in size
# How it was run: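 Tox21 10K compounds were tested for cytotoxicity against GeneBLAzer RXR-alpha HEK 293T cells grown in 2% charcoal-stripped FBS. Exposure lasted 16 hr at 37 C, 5% CO2; viability read by CellTiter-Glo luminescence.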
# [9] = qHTS assay to identify small molecule antagonists of the retinoid acid receptor (RAR) signaling pathway - cell viability counter screen (AID 1159551); note: nearly all actives have a fitted effect of over 35% in size
# How it was run: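 Cytotoxicity counter screen in C3RL4 cells: 6 h compound exposure with 1 uM retinol (final), viability from cellular ATP by luminescence.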
# [10] = qHTS assay to identify small molecule antagonists of the retinoic acid receptor (RAR) signaling pathway (AID 1159552; note: nearly all actives have a fitted effect of over 50% in size)
# How it was run: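 Overnight-plated C3RL4 reporter cells get compound, then retinol to 1 uM final; plates sit 6 hr at 37 C, 5% CO2. A luciferase reagent is added and light output recorded after 30 min at room temperature.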
# [11] = qHTS assay to identify small molecule agonists of the retinoic acid receptor (RAR) signaling pathway (AID 1159553)
# How it was run: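 Agonist activity was scored in C3RL4 cells bearing a retinoic acid response element luciferase construct. Cells were treated with compounds for 6 hr at 37 C, and luciferase signal was measured as luminescence.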
# [12] = qHTS assay to identify small molecule antagonists of the estrogen related receptor (ERR) signaling pathway from Tox21 library - cell viability counter screen (AID 1224834); note: nearly all actives have a fitted effect of over 30% in size; note: potency is the fitted concentration of half-maximal effect
# How it was run: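 Cytotoxicity of test substances is gauged in the same ERR cells used for the antagonist screen, after 17.5 h of compound treatment at 37 C, by CellTiter-Fluor fluorescence measured after 30 min.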
# [13] = target: Nuclear receptor ROR-gamma (Homo sapiens) (UniProt P51449); experiment: qHTS assay to identify small molecule antagonists of the retinoid-related orphan receptor gamma (ROR-gamma) signaling pathway (AID 1159521; note: nearly all actives have a fitted effect of over 50% in size; note: potency is the fitted concentration of half-maximal effect)
# How it was run: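 Readout: ONE-Glo luciferase luminescence, 30 min at room temperature. System: Tet-on RORγ CHO, RORE-LUC. Sequence: compound 2 h, doxycycline 1 uM final, 16 h at 37 C.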
# [14] = qHTS assay to identify small molecule antagonists of the estrogen related receptor (ERR) signaling pathway - cell viability counter screen (AID 1224818);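 note: series mostly up to about 46 µM; viability measured after 17.5 h of compound exposure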
# How it was run: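 Cells carrying the ERR pathway reporter were seeded and incubated for 6 hours before compound addition. After a 17.5-hour exposure at 37 C, live-cell protease activity was measured by CellTiter-Fluor fluorescence following 30 minutes of incubation.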
# [15] = qHTS assay to identify small molecule antagonists of the estrogen related receptor signaling pathway with the pleiotropic PPARgamma coactivator (PGC) cell viability counter screen (AID 1224822;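 note: series mostly up to about 46 µM; viability read after 17.5 h compound exposure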)
# How it was run: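 Seed PGC/ERR cells (2,000/well); incubate 6 h at 37 C/5% CO2; pin-transfer compounds in DMSO; incubate 17.5 h at 37 C; add CellTiter-Fluor; after 30 min read fluorescence.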
# [16] = target: Retinoic acid receptor RXR-alpha (Homo sapiens) (UniProt P19793); experiment: qHTS assay to identify small molecule agonists of the RXR signaling pathway (AID 1159527; calls by dose curve; note: nearly all actives have a fitted effect of over 35% in size; note: potency is the fitted concentration of half-maximal effect)
# How it was run: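 Reporter activation is measured as beta-lactamase activity via FRET substrate cleavage (emission 460/530 nm) in HEK 293T cells expressing an RXR-alpha-driven bla construct, following 16 hr compound exposure at 37 C.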
# Sequence of Retinoic acid receptor RXR-alpha (Homo sapiens) (P19793 whole entry, looked up): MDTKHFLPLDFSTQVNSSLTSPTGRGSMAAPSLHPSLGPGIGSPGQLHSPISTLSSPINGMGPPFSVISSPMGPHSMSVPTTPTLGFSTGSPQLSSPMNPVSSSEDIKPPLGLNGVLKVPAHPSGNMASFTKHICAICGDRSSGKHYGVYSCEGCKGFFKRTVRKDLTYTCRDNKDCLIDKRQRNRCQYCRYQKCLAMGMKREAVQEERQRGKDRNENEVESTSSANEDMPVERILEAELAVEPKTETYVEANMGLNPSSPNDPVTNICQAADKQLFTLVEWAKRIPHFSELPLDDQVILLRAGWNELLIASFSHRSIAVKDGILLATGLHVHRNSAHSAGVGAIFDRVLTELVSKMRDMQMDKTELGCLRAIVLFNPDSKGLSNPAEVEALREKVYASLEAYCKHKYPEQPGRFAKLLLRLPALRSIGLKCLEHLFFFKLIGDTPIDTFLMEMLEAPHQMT
Structure (SMILES),Potency [1],Potency [2],Potency [3],Potency [4],Potency [5],Potency [6],Potency [7],Potency [8],Potency [9],Potency [10],Potency [11],Potency [12],Potency [13],Potency [14],Potency [15],Potency [16]
CNC(=O)CSP(=O)(OC)OC,inactive,inactive,inactive,inactive,inactive,inactive,inactive,inactive,inactive,inactive,inactive,inactive,,,,
CCO/N=C(\CC)C1=C(O)CC(c2c(C)cc(C)cc2C)CC1=O (stereo not given),,inactive,inactive,inactive,,inactive,inactive,,inactive,,inactive,,inactive,inactive,inactive,
O=C(Cl)c1ccccc1F,inactive,inactive,inactive,inactive,inactive,inactive,inactive,,inactive,inactive,inactive,inactive,,,,
CO/N=C(/C1=NOCCO1)c1ccccc1Oc1ncnc(Oc2ccccc2Cl)c1F,,inactive,inactive,inactive,,inactive,inactive,inactive,inactive,,,27.3 µM (active),0.968 µM (active),,,
Cc1cc2c3c(c1)C(c1ccccc1)=N[C@@H](NC(=O)c1ccncc1)C(=O)N3CC2,inactive,inactive,inactive,inactive,inactive,inactive,inactive,,inactive,inactive,inactive,,,,,
Oc1ccc2[nH]cc(CCCCN3CC=C(c4ccccc4)CC3)c2c1,inactive,inactive,4.25 µM (active),inactive,inactive,inactive,,inactive,,inactive,inactive,,,,,inactive
Oc1ccc(Cl)c(Cl)c1,inactive,inactive,inactive,inactive,,inactive,inactive,,inactive,,,inactive,17 µM (active),,,inactive
N#Cc1c[nH]cc1-c1cccc2c1OC(F)(F)O2,,inactive,inactive,inactive,,inactive,inactive,inactive,,,,,17.2 µM (active),,,1.38 µM (active)
COP(=S)(NC(C)C)Oc1ccc(C)cc1[N+](=O)[O-] (stereo not given),inactive,inactive,inactive,inactive,inactive,inactive,inactive,inactive,,,,,,,,
CNC(=O)/C=C(\C)OP(=O)(OC)OC,inactive,inactive,inactive,inactive,inactive,inactive,inactive,inactive,inactive,,,inactive,,,,
Cc1c([N+](=O)[O-])cc2c(c1[N+](=O)[O-])C(C)(C)CC2(C)C,inactive,inactive,inactive,inactive,inactive,inactive,,,inactive,inactive,inactive,inactive,,,,
CC(Cc1ccccc1)N(C)Cc1ccco1 (stereo not given),inactive,inactive,inactive,inactive,inactive,inactive,,inactive,,inactive,inactive,inactive,,,,inactive
O.O.O.O.O.O.O.O=S(=O)([O-])[O-].[Co+2],inactive,inactive,inactive,inactive,,inactive,inactive,inactive,inactive,,,inactive,,,,inactive
CN=C=O,inactive,inactive,inactive,,inactive,inactive,inactive,inactive,inactive,,,inactive,inactive,,,
CN/C(=N\[N+](=O)[O-])NCc1cnc(Cl)s1,inactive,inactive,inactive,,inactive,inactive,inactive,,,inactive,inactive,inactive,inactive,,,inactive

# From PubChem BioAssay (Tox21)
